Compound activity (PubChem)
Rows were chosen to be rich in hits. Some 3% of all compounds tested hit in one or more screens of this group.
KAT2A inh: qHTS Assay for Inhibitors of GCN5L2 | GCN5L2 HAT assay, ThioGlo1 CoA-SH fluorescence | Potency, µM (highest dose often 58.9 µM), without a hit: at the top dose activity change, negative = inhibition, most hits filed as inhibitors | actives 0.21% (n = 390,000)
Target sequence (Q92830 whole entry, looked up): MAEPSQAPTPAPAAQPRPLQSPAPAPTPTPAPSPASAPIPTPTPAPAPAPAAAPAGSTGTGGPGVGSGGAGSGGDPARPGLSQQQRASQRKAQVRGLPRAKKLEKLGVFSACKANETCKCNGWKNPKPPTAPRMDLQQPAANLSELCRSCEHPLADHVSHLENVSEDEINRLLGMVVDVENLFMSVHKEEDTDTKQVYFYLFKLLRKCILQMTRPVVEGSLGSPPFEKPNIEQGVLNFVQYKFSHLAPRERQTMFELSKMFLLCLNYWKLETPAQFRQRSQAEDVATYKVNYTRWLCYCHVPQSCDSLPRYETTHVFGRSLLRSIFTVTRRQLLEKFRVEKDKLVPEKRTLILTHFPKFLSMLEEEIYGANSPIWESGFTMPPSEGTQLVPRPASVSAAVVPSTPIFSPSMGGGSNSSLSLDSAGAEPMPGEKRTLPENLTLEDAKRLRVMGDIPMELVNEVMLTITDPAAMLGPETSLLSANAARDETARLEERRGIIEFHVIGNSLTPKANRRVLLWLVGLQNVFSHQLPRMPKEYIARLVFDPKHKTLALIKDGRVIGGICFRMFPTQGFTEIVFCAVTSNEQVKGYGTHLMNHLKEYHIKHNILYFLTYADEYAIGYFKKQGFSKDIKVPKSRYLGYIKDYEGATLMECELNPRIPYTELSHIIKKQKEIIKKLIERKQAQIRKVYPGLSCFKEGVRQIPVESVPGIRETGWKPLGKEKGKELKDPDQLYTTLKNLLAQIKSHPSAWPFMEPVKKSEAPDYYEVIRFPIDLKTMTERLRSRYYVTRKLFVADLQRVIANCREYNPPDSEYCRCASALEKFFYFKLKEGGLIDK
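Free CoA generated was detected with ThioGlo1 (50uM) fluorescence at Ex340nm/Em540nm, read immediately and after 20 min at room temperature. Enzyme, 20 nM in HEPES pH 7.5 buffer, saw compounds 15 min before adding 75uM H3(1-25) peptide and 70uM acetyl-CoA.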
PLK1 PBD block: qHTS for Inhibitors of PLK1-PDB (polo-like kinase 1 - polo-box domain): Primary Screen; Potency, µM, for inactives: max response, negative = inhibition, usual class: inhibitors; AID 720504, 2013; actives 2.8% (n = 360,000); Plk1 PBD binding of FITC phosphopeptide, fluorescence polarization; further: series mostly up to about 57 µM; nearly all actives have a fitted effect of over 65% in size
VDR inh: Inhibitors of the vitamin D receptor (VDR): qHTS | Vitamin D3 receptor (Homo sapiens), P11473 | actives 0.93% (n = 400,000) | AID 504847, 2011 | VDR-SRC2-3 peptide fluorescence polarization, 2 h | Potency, µM, for the others: max response, negative = inhibition, usual class: inhibitors
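Two reagent solutions held at 4 deg C in the dark were dispensed, compounds pinned at 23 nl, and the mixture incubated 2 h at room temperature. Read-out: fluorescence polarization of VDR–SRC2-3 peptide binding.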
ALOX12 inh: Primary qHTS assay for inhibitors of human arachidonate 12S-lipoxygenase (ALOX12): Round 2 | actives 1.1% (n = 580,000) | purified 12hLO, xylenol orange hydroperoxide absorbance | Potency, µM (top dose mostly 108 µM), without a hit: at the highest dose activity change, negative = inhibition, usual class: inhibitors
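Purified human 12hLO at 150 nM in 25 mM Hepes, 0.01% Triton X-100, pH 7.0, preincubated 15 min at room temperature with compound. Reaction started with 40 uM arachidonic acid, 30 min at room temperature. Hydroperoxide measured by Fe-xylenol orange, 573/405 nm absorbance ratio.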
* marks the source's active call; other numbers are inactive results; ? = inconclusive; . = no result given; ! = not active in a repeat; [ ] = another dose, or the depositor's remark. The call rests on the fitted dose curve; in most records, active means well fitted curve in the direction sought with a large enough effect; inconclusive means small, poorly fitted or top-dose-only effect, or another doubt; inactive means no such curve, though single readings can be large; an effect the other way counts as inactive or inconclusive. On the % scale 0 is the no-effect control and ±100 the full control effect; potency means the concentration at half of the fitted maximal effect.

SMILES	KAT2A inh	PLK1 PBD block	VDR inh	ALOX12 inh
O=C(N/N=C/c1cn(Cc2ccccc2)c2ccccc12)c1cc(O)cc(O)c1	-7%	-4%	-1%	0%
Cc1noc(C2CC3(CCN(C(=O)c4cccn4C)CC3)CN2C)n1 (stereo not drawn)	.	.	.	10%
CCCCCSc1nc2c(c(=O)[nH]c(=O)n2C)n1Cc1ccccc1Cl	.	.	.	7%
COc1ccc(CCNS(=O)(=O)c2cccc([N+](=O)[O-])c2)cc1OC	-3%	-15%	-28%	4%
CC(NC(=O)c1ccc2c(c1)NC(=O)CS2)c1ccc2c(c1)OCO2 (stereo not drawn)	.	.	.	14µM*
COc1cccc(C(=O)O/N=C(\N)c2ccncc2)c1OC	-2%	0%	-1%	-19%
O=S(=O)(NCCCn1ccc2ccccc21)c1ccc(F)c(F)c1	.	.	.	58%
COc1ccc(C(=O)Nc2nnc(C(F)(F)F)s2)cc1	-4%	27µM*	-24%	0%
O=c1oc(-c2cccs2)nc2sc3c(c12)CCCC3	-9%[0.501 µM]	-7%	3%	6%
CC(NC(=O)CCc1ncc(-c2ccccc2Cl)o1)c1ccc(S(N)(=O)=O)cc1 (stereo not drawn)	.	.	.	-3%
CC(C)Cn1cnc2c1c(=O)n(CC(=O)NCC(F)(F)F)c(=O)n2Cc1ccccc1	.	.	.	4%
CCOC(=O)/C=C/CCC/C=C/C(=O)c1ccccc1	.	.	8.9µM*	.
Cn1cc([N+](=O)[O-])c(C(=O)Nc2cc(Oc3ccccc3)cc([N+](=O)[O-])c2)n1	-6%	-15%	-10%	-21%
CC1=C[C@@H](CNC(=O)COc2ccccc2)[C@H](C(C)C)C[C@H]1Cc1nnc(-c2cncn2C)o1	.	.	.	-17%
N=C1/C(=C/c2ccc(OCc3ccccc3F)cc2)C(=O)N=C2SC(CC(=O)N3CCOCC3)=NN12	-22%	38µM*	-14%	-7%
OCCC1CN(Cc2c(O)ccc3ccccc23)CCN1CCc1ccccc1 (stereo not drawn)	-1%	24µM*	?	7.1µM*
CCOC(=O)c1c(NC(=O)CC)sc(C(C)=O)c1C	-4%	11µM*	-24%	?
COCC(=O)N(C1CCOCC1)C1CCN(S(=O)(=O)c2ccccc2F)CC1	.	.	.	13%
O=c1c2ccccc2sn1-c1cccc(Cl)c1	.	3µM*	.	?
O=C(C=C(O)c1ccc(Cl)cc1)C(=O)NNC(=O)C(O)(c1ccccc1)c1ccccc1	.	-15%	1%	14µM*
C=CCN(C)Cc1cccc(OC)c1OC	.	.	.	7%
Oc1ccccc1/C=N/NC(=S)NC1CC2C=CC1C2 (stereo not drawn)	-7%	-2%	16%	?
C=CCN(CC=C)C(=O)C[n+]1ccc(C(N)=O)cc1	-1%	-2%	-7%	?
O=C(Cn1nnc2ccccc2c1=O)N[C@H](C(=O)O)c1ccccc1	0%	30µM*	-19%	14%
Cc1ccc(-c2nn(C)c(=O)c3ccccc23)cc1CNC(=O)c1ccc(Cl)cc1	.	.	.	-8%
SMILES	KAT2A inh	PLK1 PBD block	VDR inh	ALOX12 inh
O=[N+]([O-])c1ccc(Nc2nc(Cl)nc(NCCO)n2)cc1	0%	-13%	9%	-24%
CN(C)c1ccc(CNc2ncc(Br)cc2Br)cc1	-14%	1%	8%	1%
COCCNC(=O)COC(=O)c1nsc(Cl)c1Cl	-5%	27µM*	-5%	2%
Cc1ccc(C(=O)NCC(=O)NCC(=O)OCC(=O)c2ccc([N+](=O)[O-])cc2)cc1	3%	-7%	79µM*	-18%
Cc1ccc(S(=O)(=O)CC(=O)c2ccc(F)cc2)cc1	.	.	.	-4%
CNC(=O)N1CCC(C2CCN(Cc3cccc(OC)c3OC)C2)CC1 (stereo not drawn)	.	.	.	64%
O=C1C=C(Nc2ccccc2C(=O)O)c2ccccc2C1=O	-5%	11µM*	?	?
S=c1[nH]nc(COc2ccccc2)n1/N=C/c1ccc(Br)cc1	-25%	27µM*	-21%	0%
N#C/C(=C\c1cccc([N+](=O)[O-])c1)C(=O)NCc1cccnc1	-6%	-18%	?	?
C[C@@H](O)CCCCn1c(=O)c2c(ncn2C)n(C)c1=O	.	.	.	1%
CC(/C=N/n1c(-c2ccc(Cl)cc2)n[nH]c1=S)=C\c1ccco1	-16%	-29%	-14%	32µM*
O=c1c(-c2cc(O)c(O)c(O)c2)coc2cc(O)c(O)c(O)c12	?	.	14µM*	.
CCOc1ccc(NC(=S)NCc2ccc3[nH]c(C)cc3c2)cc1	-8%	-24%	2%	10µM*
Cc1c(-c2ccccc2)c(=O)oc2c(CN3CCOCC3)c(O)ccc12	?	.	2%	-27%
CC1=CC2C(=O)c3cccc(O)c3C(=O)C2C(O)=C1 (stereo not drawn)	.	.	25µM*	?
Cc1ccc(C(=O)c2cc([N+](=O)[O-])ccc2N2CC(C)OC(C)C2)cc1 (stereo not drawn)	3%	?	89µM*	-24%
CCN1CCN(C(=O)CN(c2cccc(C)c2C)S(C)(=O)=O)CC1	.	.	.	18%
CCSc1nc2c(c(=O)n(C)c(=O)n2C)n1CCCc1ccccc1	.	.	.	5%
CCOc1cc(C(=S)N2CCOCC2)ccc1OS(=O)(=O)c1ccccc1[N+](=O)[O-]	-7%	-9%	2%	0%
Cc1cc2ccccn2c1C(=O)c1ccc(-c2ccccc2)cc1	.	.	.	0%
COc1ccc(NC(=S)Nc2cc(-c3ccccc3)[nH]n2)cc1Cl	-12%	21µM*	-30%	?
O=C(NCc1cccs1)c1ccc2c(c1)N(Cc1ccccc1)C(=O)CS2=O (stereo not drawn)	.	.	.	-17%
Cn1nc(-c2ccccc2)c2nc3ccccc3nc21	-8%	21µM*	-1%	455%
CC1=CCC(CO)(CO)C(C)C1 (stereo not drawn)	.	.	.	33%
COc1ccc(C(=O)C(CCCCC(CN(C)C)C(=O)c2ccc(OC)cc2)CN(C)C)cc1 (stereo not drawn)	-8%	0%	15%	-21%
SMILES	KAT2A inh	PLK1 PBD block	VDR inh	ALOX12 inh
CC(C)c1ccc(CNn2cnnc2)cc1	-21%	27µM*	-15%	?
CC(=O)c1cccc(NS(=O)(=O)c2ccc(C)cc2)c1	.	.	.	-2%
CCOc1ccc(OCC)c(NC(=O)CN2CCN(C(=O)c3ccco3)CC2)c1	-3%	21µM*	-17%	0%[57.4 µM]
CCCOCC1CC2(SC(=Nc3ccc(C)cc3)NC2=O)C(=O)O1 (stereo not drawn)	-10%	27µM*	5%	59%[57.4 µM]
N#CCSc1ccccc1C(=O)Nc1ccc2c(c1)CCC2	.	.	.	1.1µM*
O=C(O)c1ccc(N2CC3CC(C2)c2cccc(=O)n2C3)c(NC(=S)Nc2ccc(Br)cc2)c1 (stereo not drawn)	-12%	19µM*	?	40µM*
CCN1C(=O)C(NC(C)=O)c2cc(OC)ccc21 (stereo not drawn)	0%	-1%	-12%	1%
O=C(O)c1cccc(Cn2c(Cl)c(/C=N/NC(=O)c3cc4ccccc4cc3O)sc2=O)c1	?	27µM*	?	?
COc1ccc(OC)c(NC(=O)c2cc3c(OC)c(OC)c(OC)cc3[nH]2)c1	.	.	.	15%
C/C(=N/NC(=O)c1cc2ccccc2cc1O)C1C(=O)c2ccccc2C1=O	-5%[0.501 µM]	9.5µM*	-25%	?
CCCCCOc1ccc(CSc2n[nH]c(C)n2)cc1	-2%	30µM*	?	7%
CN1CCN(c2ncc3nc(-c4ccccc4)c(=O)n(-c4ccccc4)c3n2)CC1	22µM*	.	1%	?
